Values without a mark were called inactive. Active and inactive are the calls of the source.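 The calls were made as follows: active = valid curve fit with half-effect dose at most 10 µM and total binding change across doses of 30 points or more; inactive = the rest.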

This note sets out measurements from PubChem BioAssay AID588477 (NMMLSC, 2011).

The subject of the assay is Rho wt. The assay can be described thus: small GTPase nucleotide-binding inhibition, multiplex panel – biochemical, round 1 SAR, Mg buffer, multiplex flow cytometry, selectivity assay for Cdc42 probe extension project, SAR follow-up (AID 588477). The settings on record: GST-GTPase beads, Bodipy-GTP binding; series mostly up to 100 µM; percent response (remaining binding): at the top concentration.
Regarding `COc1ccc(C2CC(c3ccccc3)=NN2c2ccc(S(N)(=O)=O)cc2)cc1` (stereo not drawn), the “percent response (remaining binding)” value was 92.8%.
On the same count and under the same terms, to `NS(=O)(=O)c1ccc(N2N=C(c3ccccc3)CC2c2ccccc2)cc1` (stereo not drawn) belongs 95.8%.
For `O=C(C#Cc1ccccc1)c1cccc([N+](=O)[O-])c1`, the call was inactive.
